Most compounds without a hit are left out; they make up all but 11% or so of the library.
PNC inhibitor: perinucleolar compartment assembly inhibition; PC3M PTB-GFP, PNC prevalence imaging, 16 h; hits give low values; activity change (PNC), negative = inhibition, % at 10 µM; hit rate 3.1% among 140,000; AID 2417;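 active = readout at or below -70, meaning at least 70% loss of cells showing the perinucleolar compartment, a nuclear body marking cancer cells; inconclusive = readout between -30 and a set limit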;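 also: plate controls were DMSO wells for no effect and camptothecin positive control wells for full effect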
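Compounds are pinned in duplicate onto adhered PC3M cells stably expressing GFP-tagged PTB and incubated 16 h at 37 C. Cells are then fixed, nuclei stained with Hoechst, and PNC-positive cells counted.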
ALDH1A1 block: blocks purified human ALDH1A1 activity; hit rate 7.3% among 220,000; Purified ALDH1A1, NADH fluorescence, propionaldehyde substrate; P00352; Potency, µM (series often up to 75.3 µM), without a hit: at the top dose activity, negative = inhibition, usual class: inhibitors;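 also: potency is read from the fitted curve at half-maximal effect; plate controls were no enzyme wells and a reference inhibitor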
Target sequence (P00352 whole entry, looked up): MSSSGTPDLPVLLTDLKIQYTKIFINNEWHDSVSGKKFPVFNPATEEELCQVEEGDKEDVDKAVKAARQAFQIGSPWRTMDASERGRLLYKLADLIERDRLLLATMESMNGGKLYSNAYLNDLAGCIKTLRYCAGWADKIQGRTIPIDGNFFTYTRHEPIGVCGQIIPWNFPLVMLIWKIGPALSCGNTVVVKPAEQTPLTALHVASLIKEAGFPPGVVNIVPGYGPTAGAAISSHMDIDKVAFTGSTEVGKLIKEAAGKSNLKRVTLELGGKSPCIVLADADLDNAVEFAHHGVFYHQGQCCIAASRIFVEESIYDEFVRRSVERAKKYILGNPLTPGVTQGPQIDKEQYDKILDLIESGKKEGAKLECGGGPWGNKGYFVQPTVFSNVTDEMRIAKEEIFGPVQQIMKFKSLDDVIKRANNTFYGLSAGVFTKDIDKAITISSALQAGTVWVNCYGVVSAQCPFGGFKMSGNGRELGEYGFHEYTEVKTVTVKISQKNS
HPGD block: inhibitors of human 15-hydroxyprostaglandin dehydrogenase (HPGD); AID 894; purified HPGD, NADH fluorescence kinetic, PGE2 substrate; Potency, µM, without a hit: top-dose activity change, negative = inhibition, usual class: inhibitors; hit rate 4.3% among 150,000; also: potency is read from the fitted curve at half-maximal effect
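NADH formation kinetics: reaction with 30 uM PGE2 and 1 mM NAD+ (final), 20 nM enzyme, Tris-HCl pH 8 with Tween 20, after 15 min compound preincubation at room temperature. Fluorescence change, last versus first of five reads.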
* marks the source's active call; other numbers are inactive results; u = inconclusive; x = no result given; [ ] = dose if it differs, or a comment. Unless noted, calls follow the shape of the dose curve; as a rule, active = well fitted inhibition curve with a large enough effect (not every such curve was filed as active); inconclusive = small, poorly fitted or top-dose-only effect, or another doubt; inactive = no such curve, though single readings can be large or run the other way. Unless noted, % is scaled to controls: 0 for no effect and ±100 for the full control effect.

SMILES | PNC inhibitor | ALDH1A1 block | HPGD block
COc1cc(CNC(=O)c2cccc(COc3ccc(Cl)cc3)c2)cc(OC)c1 | 0 | 5% | -16%
COc1ccc(OCc2nnc(SCc3ccc(C(=O)O)cc3)o2)cc1 | x | 13% | x
COc1ccc(NC(=S)NNc2ccc([N+](=O)[O-])cc2S(=O)(=O)Nc2ccc(C)cc2C)cc1 | u | 4µM* | 14µM*
CN1C(=O)COc2ccc(C(=O)c3oc4ccccc4c3-c3cnc4c(c3)COc3ccccc3-4)cc21 | u | 6% | -11%
COc1ccc(C(=O)N2CCC3(CCCN(C)C3)CC2)cc1 | x | 2% | -7%
c1ccc(-c2noc(-c3cccc4ccccc34)n2)nc1 | 34 | u | u
CCOc1ccc2nc(SCC(=O)Nc3ccc4c(c3)OCO4)sc2c1 | -15 | 8% | -11%
CC(C)c1ccc(Oc2cccc(C(=O)/C(C#N)=C/N(C)C)c2)cc1 | 19 | -10% | 16µM*
Cc1cc(C)n(C(=O)CCCC(=O)n2nc(C)cc2C)n1 | u | 0% | -8%
CON | x | -3% | -5%
O=C(OCn1ncc(Cl)c(Cl)c1=O)c1cccc(C(F)(F)F)c1 | u | 0.63µM* | 18µM*
O=C(O)CC1=C(O)C(=O)N(c2ccccc2)C1c1ccccc1 (stereo unspecified) | -18 | 6.3µM* | -16%
COc1cc(C(=O)N/N=C(\C)Cc2ccccc2)cc(OC)c1OC | 32 | 20µM* | -1%
NS(=O)(=O)c1cc(C(=O)O)c(O)c2ccccc12 | x | -15%[13.5 µM] | -26%
CCOc1cc(/C=N/NC(=O)c2cccnc2)ccc1OCC(=O)N(C)C | x | 2% | x
Cc1ccc(S(=O)(=O)N/N=C\c2cc([N+](=O)[O-])ccc2Cl)cc1 | 11 | u | -11%
O=C(/C=C/c1c(Cl)cccc1Cl)NCCc1ccccc1 | 76 | 12% | -15%
O=C(COC(=O)Cn1cnc2ccccc2c1=O)Nc1ccccc1Sc1ccc(Cl)cc1 | -16 | -1% | -5%
CCOc1ccc2nc(N3CCCC(C(=O)N4CCN(CC)CC4)C3)sc2c1 (stereo unspecified) | -3 | 2% | -20%
CC1=C(C(=O)Nc2ccccc2C)C(c2cccs2)NC(=S)N1 (stereo unspecified) | u | 13µM* | -14%
O=c1c2ccccc2nc(SCc2ccc([N+](=O)[O-])cc2)n1-c1ccccc1 | 37 | 5% | -6%
COc1ccc(S(=O)(=O)N2CCCCC2)cc1NC(=O)c1ccc([N+](=O)[O-])o1 | x | 3.2µM* | x
O=C(c1cc(C(F)(F)F)cc(C(F)(F)F)c1)N1CCC2(CCCN(c3ncccn3)C2)CC1 | x | -3% | -21%
O=[N+]([O-])c1cccc(CNc2ccc3c(c2)CCC3)c1 | 40 | 22µM* | -14%
S=C(NNc1cccc(Cl)c1)NC1CCCCC1 | x | 25µM* | x
SMILES | PNC inhibitor | ALDH1A1 block | HPGD block
COc1ccc(NC(C)c2cc(Cl)ccc2O)cc1 (stereo unspecified) | 18 | 22µM* | u
CCOCC(=O)N1CCN(c2ccc(F)cc2)CC1 | 4 | 2.2µM* | -6%
Cc1cc(C(=O)NCCN2C(=O)S/C(=C\c3cccs3)C2=O)ccc1[N+](=O)[O-] | -27 | -9% | -11%
O=C(CC1(O)C(=O)Nc2ccc(Br)cc21)c1ccc2c(c1)OCO2 (stereo unspecified) | -4 | 6% | -13%
CCc1ccc(-c2ccc(SCC(=O)NCC3CCCO3)nn2)cc1 (stereo unspecified) | x | 3% | x
COC(=O)c1ccccc1NC(=O)c1noc2c1CCCC2 | 15 | u | -18%
Cc1ccc(NC(=S)N(CCN2CCCCC2)Cc2ccco2)cc1 | u | u | -6%
O=C(COC(=O)C1CC2C=CC1C2)NCc1ccccc1Cl (stereo unspecified) | -12 | -4% | -14%
CC1CCCC(C)N1C(=O)c1cc(-c2ccc(Cl)c(Cl)c2)on1 (stereo unspecified) | 86 | -19% | 18µM*
O=C(CS(=O)(=O)Cc1ccccc1)Nc1nc2ccccc2s1 | u | 6% | -3%
NS(=O)(=O)c1ccc(CCNC(=O)Cc2c[nH]c3ccccc23)cc1 | 65 | 23% | 2%
O=C(NCCN1CCOCC1)c1ccc(CSc2nc3ccncc3n2Cc2ccc(F)cc2)cc1 | x | 4% | x
c1ccc(-n2nnnc2OCCOc2nnnn2-c2ccccc2)cc1 | 7 | 2.5µM* | -6%
Cc1ccc(-c2nnn(CC(=O)N(CC(=O)NC(C)C)c3cnc4ccccc4c3)n2)o1 | -29 | -1% | 3%
Cc1cc(OCc2ccc(C(=O)n3cccn3)o2)ccc1Cl | -119* | 0% | 32µM*
CC(=O)N1CCc2cc(S(=O)(=O)NCCC(=O)NC3CCCc4ccccc43)ccc21 (stereo unspecified) | u | u | -17%
CC(=O)Nc1ccc(OC(=O)c2ccc(Cl)cc2)cc1 | -80* | -4% | -15%
O=C(O)c1cc(=O)[nH]c(=O)[nH]1 | x | u | -5%
CC(OC(=O)Cc1coc2cc3c(cc12)CCC3)C(=O)NCc1ccc2c(c1)OCO2 (stereo unspecified) | -29 | 9% | -8%
O=C1CCN(c2ccc([N+](=O)[O-])cc2F)CC1 | x | 8.9µM* | x
Cc1ccc(C(=O)N/N=C/c2cn(Cc3ccccc3)c3ccccc23)cn1 | x | 13µM* | x
O=S(=O)(NCCCc1ccccc1)c1ccccc1 | 22 | u | -10%
Cc1ccc(-n2cc(CN3CCN(c4ccccn4)CC3)c(-c3ccc(F)cc3)n2)cc1 | x | 2% | x
COC(=O)c1cc(C(=O)OCC(=O)NC2CCS(=O)(=O)C2)cc([N+](=O)[O-])c1 (stereo unspecified) | x | 2% | x
CCOc1ccccc1C(=O)NCC(=O)O | x | 7% | x
SMILES | PNC inhibitor | ALDH1A1 block | HPGD block
CCOC(=O)COc1cccc2c(=O)n(CC(=O)N3CCCc4ccccc43)ccc12 | -22 | u | -7%
CCN1C(=O)[C@H]2[C@H]3[C@H](O)[C@H](O)C/C(=N/NC(=O)OCc4ccc(OC)cc4)[C@@H]3CC[C@@H]2C1=O | x | -4%[13.5 µM] | x
CC/C(O)=C1\C(=O)CC(c2ccccc2)CC1=NC(C)C (stereo unspecified) | -16 | -7% | -15%
N[C@@H](Cc1cccnn1)C(=O)O | x | 2%[13.5 µM] | -1%
CCC(CC)C(=O)Nc1cc([N+](=O)[O-])ccc1Cl | -116* | 12% | -6%
COc1ccc(NS(=O)(=O)c2cccc(C(=O)N/N=C(\C)c3ccc(-n4ccnc4)cc3)c2)cc1 | 52 | u | -23%
CCN1C(=O)c2cccc3c(NS(=O)(=O)c4ccc(NC(C)=O)cc4)ccc1c23 | 8 | u | -11%
O=C1/C(=C/c2ccc(O)cc2)CCc2ccc([N+](=O)[O-])cc21 | u | -5% | -6%
O=C(O)COc1ccc(OCCNC[C@@H](O)COc2ccccc2)cc1 | x | 9% | 0%
Nc1nc2c(s1)COc1ccccc1-2 | x | 22µM* | x
S=c1nn[nH]n1C12CC3CC(CC(C3)C1)C2 | 3 | 2.8µM* | u
CCCOc1ccc(/C(O)=C2/C(=O)C(=O)N(CCN(CC)CC)C2c2ccncc2)cc1 (stereo unspecified) | 12 | -1% | 0%
O=C1C(Nc2ccccc2)=C/C(=N/S(=O)(=O)c2cccs2)c2ccccc21 | -81* | u | -11%
CCC(C)(C)NC(=O)c1ccc2c(c1)OCCO2 | x | -5% | x
Cc1cc(C)cc(OCC(=O)OCC(=O)Nc2c(C)n(C)n(-c3ccccc3)c2=O)c1 | x | 2% | x
COc1ccc(S(=O)(=O)N(C)CC(=O)NCc2cccnc2)cc1 | -4 | -6% | -2%
COC(=O)c1cn[nH]c1NC(=S)Nc1ccc(Cl)c(Cl)c1 | u | u | -24%
COc1ccc(C(C)=O)cc1CSc1nncn1-c1ccccc1 | u | u | -10%

Screening results (PubChem BioAssay)
